# Reference: PubChem BioAssay (EPA / NIEHS)
# Where “and” joins values, the source holds several entries; their conditions need not be identical. Equal values may be shown once. Results filed as inconclusive are left out. Where a structure was tested more than once in an assay, its records may differ in their call. Calls of active or inactive are those of the source. Rule for the calls, unless noted: active = hit-call score of the fitted dose curve at least 0.9, where 1 is the maximum; inconclusive = response in the unintended direction; inactive = score below 0.9.
# Key:
# [1] = BSK_4H_Eotaxin3: BioMAP Diversity Plus: 4H Assay for Eotaxin 3 Biomarker Activity (AID 2283000; active = hit-call score of the fitted dose curve at least 0.9, where 1 is the maximum; inactive = score below 0.9;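 for outcome: CCL26 protein level quantified by ELISA in parallel with SRB cytotoxicity check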); conditions: primary human endothelial cells (HUVEC); actives raise or lower the signal
# Procedure, shortened: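 Human umbilical vein endothelial cells (BSK_4H system) dosed with test chemical; Eotaxin-3 (CCL26) measured by ELISA 24 h after dosing. Bidirectional curve fitting relative to DMSO negative control as baseline.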
# [2] = target: human Peroxisome Proliferator-activated Receptor delta (PPARd), PPARD (gene 5467) (UniProt Q03181); test: ATG_PPARd_TRANS: Attagene TRANS-FACTORIAL HepG2 Assay for human Peroxisome Proliferator-activated Receptor delta (PPARd) (AID 2283002)
# Sequence of human Peroxisome Proliferator-activated Receptor delta (PPARd), PPARD (gene 5467) (Q03181 whole entry, looked up, the tested form may be a part): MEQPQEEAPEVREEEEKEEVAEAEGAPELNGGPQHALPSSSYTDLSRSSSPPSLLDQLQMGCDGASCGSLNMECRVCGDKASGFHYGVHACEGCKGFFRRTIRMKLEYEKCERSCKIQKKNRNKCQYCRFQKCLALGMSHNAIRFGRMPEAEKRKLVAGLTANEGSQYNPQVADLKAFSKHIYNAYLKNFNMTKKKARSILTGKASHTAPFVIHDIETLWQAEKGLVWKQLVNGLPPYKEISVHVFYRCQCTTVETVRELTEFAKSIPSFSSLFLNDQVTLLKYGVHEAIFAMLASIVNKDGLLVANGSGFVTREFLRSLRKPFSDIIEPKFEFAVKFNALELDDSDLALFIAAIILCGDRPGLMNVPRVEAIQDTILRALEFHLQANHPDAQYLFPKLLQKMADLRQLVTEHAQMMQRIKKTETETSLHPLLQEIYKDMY
# Procedure, shortened: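 Fluorescence from capillary electrophoresis of labelled RT-PCR reporter fragments gives the signal; DMSO sets baseline. Cells: HepG2 transiently carrying GAL4-UAS reporter units plus chimeric nuclear receptor-Gal4 proteins, exposed to chemicals for 24 h.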
# [3] = read-out: Intercellular Adhesion Molecule 1 (ICAM1), ICAM1 (gene 3383); test: BSK_3C_ICAM1: BioMAP Diversity Plus: 3C Assay for Intercellular Adhesion Molecule 1 (ICAM1) Biomarker Activity (AID 2283003; active = hit-call score of the fitted dose curve at least 0.9, where 1 is the maximum; inactive = score below 0.9); conditions: primary human endothelial cells (HUVEC); actives raise or lower the signal
# Procedure, shortened: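 Using DMSO as baseline, bidirectional curve fitting was applied to ICAM-1 ELISA signals from HUVEC in the 3C system, measured 24 h after compound addition.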
# [4] = target: human Retinoic Acid Receptor beta (RARb), RARB (gene 5915) (UniProt P10826); test: ATG_RARb_TRANS: Attagene TRANS-FACTORIAL HepG2 Assay for human Retinoic Acid Receptor beta (AID 2283004)
# Sequence of human Retinoic Acid Receptor beta (RARb), RARB (gene 5915) (P10826 whole entry, looked up, the tested form may be a part): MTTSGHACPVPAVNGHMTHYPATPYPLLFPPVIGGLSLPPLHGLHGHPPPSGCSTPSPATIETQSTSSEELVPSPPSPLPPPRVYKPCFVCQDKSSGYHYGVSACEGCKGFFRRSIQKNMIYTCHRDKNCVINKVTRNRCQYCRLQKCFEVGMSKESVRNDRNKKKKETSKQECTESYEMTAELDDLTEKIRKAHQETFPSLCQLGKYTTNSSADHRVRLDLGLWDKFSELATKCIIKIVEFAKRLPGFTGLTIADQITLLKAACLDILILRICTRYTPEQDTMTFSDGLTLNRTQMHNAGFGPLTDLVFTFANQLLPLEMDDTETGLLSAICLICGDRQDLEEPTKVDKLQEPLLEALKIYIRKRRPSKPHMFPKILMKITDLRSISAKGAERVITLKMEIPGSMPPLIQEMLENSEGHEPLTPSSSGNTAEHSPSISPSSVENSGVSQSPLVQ
# Procedure, shortened: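 Induction of reporter mRNA from a chimeric RARb-Gal4 construct was measured by RT-PCR, FAM labelling, HpaI digestion and capillary electrophoresis. Measurements followed 24 h compound treatment of transiently transfected human HepG2 liver cells, with DMSO as baseline.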
# [5] = target: Retinoic acid receptor alpha (Homo sapiens) (UniProt P10276); test: ATG_RARa_TRANS: Attagene TRANS-FACTORIAL HepG2 Assay for human Retinoic Acid Receptor alpha (RARa) (AID 2283005);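 for AC50: potency for increased reporter signal meaning RARa activation over DMSO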
# Sequence of Retinoic acid receptor alpha (Homo sapiens) (P10276 whole entry, looked up, the tested form may be a part): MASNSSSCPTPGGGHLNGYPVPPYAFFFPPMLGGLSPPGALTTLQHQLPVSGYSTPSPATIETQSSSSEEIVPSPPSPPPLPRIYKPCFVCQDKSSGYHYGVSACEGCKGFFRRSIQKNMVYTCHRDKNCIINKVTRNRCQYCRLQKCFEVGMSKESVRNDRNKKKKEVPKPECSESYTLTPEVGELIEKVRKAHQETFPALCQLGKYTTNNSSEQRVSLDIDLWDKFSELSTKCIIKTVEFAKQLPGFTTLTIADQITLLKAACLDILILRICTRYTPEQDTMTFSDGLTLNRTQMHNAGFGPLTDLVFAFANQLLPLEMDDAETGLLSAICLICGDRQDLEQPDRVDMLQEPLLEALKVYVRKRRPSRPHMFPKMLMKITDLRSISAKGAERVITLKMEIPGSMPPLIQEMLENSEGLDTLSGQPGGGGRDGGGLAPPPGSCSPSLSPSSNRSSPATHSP
# Procedure, shortened: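 HepG2 transiently transfected with multiplex GAL4-UAS reporter units including a human RARa–GAL4 chimera; 24 h compound exposure. Reporter mRNA quantified by RT-PCR, 6-FAM labeling and capillary electrophoresis; gain of signal versus DMSO.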
# [6] = BSK_3C_Proliferation: Cell Proliferation Assessment in the BioMAP Diversity Plus: 3C Assay (AID 2283006; active = hit-call score of the fitted dose curve at least 0.9, where 1 is the maximum; inactive = score below 0.9;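 for AC50: potency may reflect either rise or fall in cell number versus DMSO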); conditions: primary human endothelial cells (HUVEC)
# Procedure, shortened: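 Measured here: sulforhodamine B (0.1%) staining of TCA-fixed sub-confluent umbilical vein endothelial cultures 48 h post-dosing, absorbance 560 nm. DMSO served as negative control and baseline; both signal gain and loss were modelled.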
# [7] = target: Peroxisome proliferator-activated receptor gamma (Homo sapiens) (UniProt P37231); test: ATG_PPARg_TRANS: Attagene TRANS-FACTORIAL HepG2 Assay for human Peroxisome Proliferator-activated Receptor-gamma (PPARg) (AID 2283007)
# Sequence of Peroxisome proliferator-activated receptor gamma (Homo sapiens) (P37231 whole entry, looked up, the tested form may be a part): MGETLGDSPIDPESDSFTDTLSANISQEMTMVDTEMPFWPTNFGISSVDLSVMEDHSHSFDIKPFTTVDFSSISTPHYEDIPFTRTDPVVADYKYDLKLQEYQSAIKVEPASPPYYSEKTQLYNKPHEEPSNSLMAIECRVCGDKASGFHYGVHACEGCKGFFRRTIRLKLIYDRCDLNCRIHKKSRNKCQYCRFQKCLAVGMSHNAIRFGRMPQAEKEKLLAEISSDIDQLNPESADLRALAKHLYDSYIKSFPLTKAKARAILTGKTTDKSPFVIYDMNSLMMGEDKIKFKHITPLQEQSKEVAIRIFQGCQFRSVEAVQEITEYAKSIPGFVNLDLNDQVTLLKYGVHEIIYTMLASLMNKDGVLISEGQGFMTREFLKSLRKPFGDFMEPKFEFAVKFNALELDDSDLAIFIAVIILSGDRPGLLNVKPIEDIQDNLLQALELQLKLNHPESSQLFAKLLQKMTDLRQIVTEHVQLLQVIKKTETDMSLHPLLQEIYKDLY
# Procedure, shortened: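 After 24 h of chemical exposure, transfected HepG2 cells carrying PPARγ-Gal4 chimera reporter constructs are lysed for RNA. Reporter transcripts are measured by RT-PCR and capillary electrophoresis with fluorescent labelling, and gain of signal is fitted versus DMSO.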
# [8] = target: Nuclear receptor subfamily 1 group I member 2 (Homo sapiens) (UniProt O75469); test: ATG_PXR_TRANS: Attagene TRANS-FACTORIAL HepG2 Assay for human Pregnane X Receptor (PXR) (AID 2283008)
# Sequence of Nuclear receptor subfamily 1 group I member 2 (Homo sapiens) (O75469 whole entry, looked up, the tested form may be a part): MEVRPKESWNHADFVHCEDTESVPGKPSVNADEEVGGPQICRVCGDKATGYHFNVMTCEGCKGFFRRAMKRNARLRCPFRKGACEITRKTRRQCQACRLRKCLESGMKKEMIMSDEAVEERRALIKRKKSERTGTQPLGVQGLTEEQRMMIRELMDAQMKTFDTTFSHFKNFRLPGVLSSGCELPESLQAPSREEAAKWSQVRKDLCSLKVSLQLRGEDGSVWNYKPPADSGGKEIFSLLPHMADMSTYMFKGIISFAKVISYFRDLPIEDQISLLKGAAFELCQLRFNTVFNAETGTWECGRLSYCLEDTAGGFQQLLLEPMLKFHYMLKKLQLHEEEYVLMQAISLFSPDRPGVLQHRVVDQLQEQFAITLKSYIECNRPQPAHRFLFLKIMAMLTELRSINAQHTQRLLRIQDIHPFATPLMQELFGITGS
# Procedure, shortened: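 Transactivation by exogenous PXR–GAL4 fusion measured as reporter transcript induction after 24 h compound treatment of transfected human HepG2 cells. Read-out via RT-PCR and capillary electrophoresis of labelled fragments, fitted upward relative to DMSO.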
# [9] = target: human Retinoic Acid Receptor gamma (RARg), RARG (gene 5916) (UniProt P13631); test: ATG_RARg_TRANS: Attagene TRANS-FACTORIAL HepG2 Assay for human Retinoic Acid Receptor gamma (RARg) (AID 2283009);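 for AC50: AC50 is for reporter induction above DMSO meaning RARg activation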
# Sequence of human Retinoic Acid Receptor gamma (RARg), RARG (gene 5916) (P13631 whole entry, looked up, the tested form may be a part): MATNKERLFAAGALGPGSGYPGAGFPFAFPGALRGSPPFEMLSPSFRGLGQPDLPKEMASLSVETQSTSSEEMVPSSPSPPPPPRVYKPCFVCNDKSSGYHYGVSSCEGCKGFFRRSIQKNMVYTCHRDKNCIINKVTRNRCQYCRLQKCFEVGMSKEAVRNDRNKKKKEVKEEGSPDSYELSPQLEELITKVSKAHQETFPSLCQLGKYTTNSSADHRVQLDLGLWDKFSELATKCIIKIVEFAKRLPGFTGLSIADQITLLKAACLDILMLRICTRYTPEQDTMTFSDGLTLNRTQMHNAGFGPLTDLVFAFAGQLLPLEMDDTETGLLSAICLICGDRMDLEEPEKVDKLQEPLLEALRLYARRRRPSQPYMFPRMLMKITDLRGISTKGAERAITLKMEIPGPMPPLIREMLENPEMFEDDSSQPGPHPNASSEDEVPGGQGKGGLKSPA
# Procedure, shortened: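 Gain-of-signal relative to DMSO is reported from fluorescent capillary electrophoresis of RT-PCR reporter products. These came from HepG2 cells expressing transfected RARg-GAL4 chimeras with UAS reporters, harvested 24 h after dosing.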
# [10] = target: human Peroxisome Proliferator-activated Receptor alpha (PPARa), PPARA (gene 5465) (UniProt Q07869); test: ATG_PPARa_TRANS: Attagene TRANS-FACTORIAL HepG2 Assay for human Peroxisome Proliferator-activated Receptor alpha (PPARa) (AID 2283001);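 for AC50: potency for gain of reporter signal over DMSO so agonist or activator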
# Sequence of human Peroxisome Proliferator-activated Receptor alpha (PPARa), PPARA (gene 5465) (Q07869 whole entry, looked up, the tested form may be a part): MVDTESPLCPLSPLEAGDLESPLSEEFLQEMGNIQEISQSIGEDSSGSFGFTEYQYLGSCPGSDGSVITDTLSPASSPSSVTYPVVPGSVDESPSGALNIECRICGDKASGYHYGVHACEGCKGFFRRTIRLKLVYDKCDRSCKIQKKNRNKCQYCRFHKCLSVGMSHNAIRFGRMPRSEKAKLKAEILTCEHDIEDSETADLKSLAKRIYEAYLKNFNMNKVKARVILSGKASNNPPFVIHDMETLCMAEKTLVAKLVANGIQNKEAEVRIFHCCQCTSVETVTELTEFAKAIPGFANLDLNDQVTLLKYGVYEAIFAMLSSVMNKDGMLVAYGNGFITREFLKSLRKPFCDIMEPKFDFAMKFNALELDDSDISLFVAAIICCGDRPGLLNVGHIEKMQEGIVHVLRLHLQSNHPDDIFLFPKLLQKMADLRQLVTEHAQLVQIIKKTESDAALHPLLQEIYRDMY
# Procedure, shortened: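 Transient HepG2 transfection, GAL4-UAS reporters, NR-Gal4 chimeras; 24 h compound exposure. Readout: reporter transcripts by RT-PCR, 6-FAM primer extension, HpaI digest, capillary electrophoresis. Positive direction vs DMSO baseline.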
compound,measurement,setting,value
ClC1=C(Cl)[C@]2(Cl)[C@@H]3[C@@H]4C[C@@H]([C@H]5O[C@@H]45)[C@@H]3[C@@]1(Cl)C2(Cl)Cl,outcome,[1],inactive
same,outcome,[2],inactive
same,outcome,[3],inactive
same,outcome,[4],inactive
same,AC50,[5],0.855 µM (active)
same,AC50,[6],14.5 µM (active)
same,outcome,[7],inactive
same,AC50,[8],2.84 µM (active)
same,AC50,[9],2.12 µM (active)
Cc1cccc(C)c1N,outcome,[1],inactive
same,outcome,[3],inactive
same,outcome,[6],inactive
C[C@]12CCC(=O)C=C1CC[C@@H]1[C@@H]2CC[C@@]2(C)[C@H]1CC[C@]2(C)O,outcome,[1],inactive
same,outcome,[2],inactive
same,outcome,[3],inactive
same,AC50,[6],28.8 µM (active)
same,outcome,[7],inactive
same,outcome,[8],inactive
same,outcome,[9],inactive
CCC(C)(c1ccc(O)cc1)c1ccc(O)cc1,outcome,[1],inactive
same,outcome,[10],inactive
same,outcome,[3],inactive
same,AC50,[6],26.8 µM (active)
same,AC50,[7],46.1 µM (active)
same,outcome,[7],inactive
same,AC50,[8],2.52 µM (active) [middle of 4 runs]
CC(C)C(=O)OCC(C)(C)C(OC(=O)C(C)C)C(C)C (stereo not given),outcome,[1],inactive
same,outcome,[10],inactive
same,outcome,[3],inactive
same,AC50,[6],31.6 µM (active)
same,AC50,[8],0.483 µM (active)
Cc1cccc([N+](=O)[O-])c1,outcome,[1],inactive
same,outcome,[3],inactive
same,outcome,[4],inactive
same,outcome,[6],inactive
same,outcome,[9],inactive
CCCN(CCC)N=O,outcome,[1],inactive
same,outcome,[3],inactive
same,outcome,[6],inactive
same,outcome,[9],inactive
CCOC(=O)C(O)(c1ccc(Cl)cc1)c1ccc(Cl)cc1,AC50,[1],34.6 µM (active)
same,outcome,[2],inactive
same,AC50,[3],37.9 µM (active)
same,AC50,[6],30.1 µM (active)
same,AC50,[7],11.1 µM (active)
same,AC50,[8],18.3 µM (active)
same,outcome,[9],inactive
CN(C)c1nc(=O)n(C2CCCCC2)c(=O)n1C,outcome,[1],inactive
same,outcome,[3],inactive
same,outcome,[6],inactive
same,outcome,[7],inactive
C1CC2OC2CC1C1CO1 (stereo not given),outcome,[1],inactive
same,outcome,[3],inactive
same,outcome,[6],inactive
OCC(O)CO,AC50,[10],36.7 µM (active)
same,outcome,[2],inactive
same,outcome,[4],inactive
same,outcome,[5],inactive
same,AC50,[7],50 µM (active)
same,outcome,[7],inactive
same,outcome,[8],inactive
same,outcome,[9],inactive
Nc1ccc(-c2ccc(N)cc2)cc1,outcome,[1],inactive
same,outcome,[3],inactive
same,outcome,[4],inactive
same,outcome,[6],inactive
same,outcome,[7],inactive
same,outcome,[8],inactive
same,outcome,[9],inactive
CCC(C)(CC)c1cc(NC(=O)c2c(OC)cccc2OC)on1,outcome,[1],inactive
same,outcome,[2],inactive
same,outcome,[3],inactive
same,outcome,[6],inactive
same,outcome,[7],inactive
same,AC50,[8],0.692 µM (active)
Oc1ccc(C(c2ccc(O)cc2)(C(F)(F)F)C(F)(F)F)cc1,AC50,[1],34.8 µM (active)
same,outcome,[2],inactive
same,AC50,[3],38.3 µM (active)
same,AC50,[6],12.8 µM (active)
same,outcome,[7],inactive
same,AC50,[8],6 µM (active) [middle of 4 runs]
O=S(=O)(O)C(F)(F)C(F)(F)C(F)(F)C(F)(F)C(F)(F)C(F)(F)F,outcome,[1],inactive
same,outcome,[2],inactive
same,outcome,[3],inactive
same,outcome,[6],inactive
same,AC50,[7],32.5 µM (active) and 79.5 µM (active) and 61.7 µM (active)
same,outcome,[8],inactive
C[C@]12CCC(=O)C=C1CC[C@@H]1[C@@H]2CC[C@]2(C)C(=O)CC[C@@H]12,outcome,[1],inactive
same,outcome,[2],inactive
same,outcome,[3],inactive
same,outcome,[4],inactive
same,outcome,[5],inactive
same,outcome,[6],inactive
same,outcome,[7],inactive
same,AC50,[8],7.27 µM (active) and 26.8 µM (active)
same,outcome,[8],inactive
same,outcome,[9],inactive
CCC(=O)O[C@H]1CC[C@H]2[C@@H]3CCC4=CC(=O)CC[C@]4(C)[C@H]3CC[C@]12C,AC50,[1],36 µM (active)
same,outcome,[2],inactive
same,AC50,[3],35.8 µM (active)
same,outcome,[4],inactive
same,outcome,[5],inactive
same,AC50,[6],23 µM (active)
same,outcome,[7],inactive
same,AC50,[8],27.8 µM (active)
same,outcome,[8],inactive
same,outcome,[9],inactive
CC1=C2C[C@H]3[C@@H](CC=C4C[C@@H](O)CC[C@@]43C)[C@@H]2CC[C@]12O[C@@H]1C[C@H](C)CN[C@H]1[C@H]2C,outcome,[1],inactive
same,outcome,[2],inactive
same,outcome,[3],inactive
same,outcome,[5],inactive
same,outcome,[6],inactive
same,outcome,[9],inactive
ClC1=C(Cl)[C@]2(Cl)[C@@H]3[C@@H](Cl)[C@H]4O[C@H]4[C@@H]3C1(Cl)C2(Cl)Cl,outcome,[1],inactive
same,outcome,[2],inactive
same,outcome,[3],inactive
same,outcome,[5],inactive
same,AC50,[6],11.2 µM (active)
same,AC50,[8],4.39 µM (active)
same,outcome,[9],inactive
